Results taken from PubChem BioAssay (NCATS).
“And” between values parts separate entries of the source, which are not always exact repeats. Identical values can stand only once. Results filed as inconclusive are left out. A number with no mark means an inactive call. The source made the active and inactive calls. Calls follow the shape of the dose curve; as a rule, active = well fitted inhibition curve with a large enough effect; inconclusive = small, poorly fitted or top-dose-only effect; inactive = flat fitted curve, though single readings scatter.

The compounds below were run on KB-3-1 (assay: Cytotoxic Profiling of Annotated Libraries Using Quantitative High-Throughput Screening (AID 1296008; also: nearly all actives have a fitted effect of over 60% in size)). Conditions: Five cell lines viability, CellTiter-Glo ATP luminescence, 48-72 h; max response: stronger effect = lower value.
Summary of the method: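 Compounds were pin-transferred onto cells and incubated 48 or 72 hr at 37 degree Celsius, 95% humidity. CellTiter-Glo was added, plates sat 10 min at room temperature, then ATP-coupled luminescence was imaged as the viability read-out.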
% is scaled to controls: 0 for no effect and ±100 for the full control effect; potency is read from the fitted curve at half-maximal effect.

Row | SMILES | max response | Potency | outcome
1 | O=C(NCC1CN(c2ccc(N3CCOCC3=O)cc2)C(=O)O1)c1ccc(Cl)s1 (stereo not drawn) | -19.6% |  | 
2 | CN(C)c1ccc(C(=C2C=CC(=[N+](C)C)C=C2)c2ccc(N(C)C)cc2)cc1 |  | 7.31 µM (active) and 93.5 nM (active) | 
3 | CC1=C(C(=O)O)N2C(=O)[C@@H](NC(=O)C(N)c3ccccc3)[C@H]2SC1 (stereo partly drawn) |  |  | inactive
4 | CCN1CCCC1CNC(=O)c1cc(S(N)(=O)=O)ccc1OC (stereo not drawn) |  |  | inactive
5 | CC(C)NCC(O)c1ccc(NS(C)(=O)=O)cc1 (stereo not drawn) | 2.03% and 6.79% |  | 
6 | CC(C)C1CCC(C(=O)N[C@H](Cc2ccccc2)C(=O)O)CC1 (stereo partly drawn) | 4.69% and 4.96% |  | 
7 | COc1c(N2CCNC(C)C2)c(F)cc2c(=O)c(C(=O)O)cn(C3CC3)c12 (stereo not drawn) | 0.558% |  | inactive
8 | CC(C)(C)NC(=O)[C@H]1CC[C@H]2[C@@H]3CC[C@H]4NC(=O)C=C[C@]4(C)[C@H]3CC[C@]12C | 9.49% and 2.45% |  | 
9 | CCCCS(=N)(=O)CCC(N)C(=O)O (stereo not drawn) | -5.13% |  | 
10 | Nc1nc(N)nc(-c2cc(Cl)ccc2Cl)n1 | -7.71% |  | 
11 | CCCCOc1ccc(CC(=O)NO)cc1 | -6.89% |  | inactive
12 | NCCCC(O)(P(=O)(O)O)P(=O)(O)O | 17.7% and -6.17% |  | 
13 | COc1cc2ncnc(Nc3cccc(Cl)c3)c2cc1OC |  | 16.6 µM (active) | 
14 | Cc1oc(=O)oc1CN1CCN(c2cc3c(cc2F)c(=O)c(C(=O)O)c2n3C(C)S2)CC1 (stereo not drawn) | 23.6% |  | inactive
15 | O=C(O)C1CCCN(CCC=C(c2ccccc2)c2ccccc2)C1 (stereo not drawn) | 5.05% |  | 
16 | CNC1CCCN(c2c(F)cc3c(=O)c(C(=O)O)cn(C4CC4)c3c2OC)C1 (stereo not drawn) |  |  | inactive
17 | Nc1nc(N)c2nc(CNc3ccc(C(=O)NC(CCC(=O)O)C(=O)O)cc3)cnc2n1 (stereo not drawn) |  | 0.0332 µM (active) | 
18 | CCOC(=O)[C@H](CCc1ccccc1)N[C@H]1CCc2ccccc2N(CC(=O)O)C1=O | 4.39% |  | 
19 | O=C(O)c1cn(C2CC2)c2cc(N3CCNCC3)c(F)cc2c1=O | -1.15% |  | inactive
